Assay in all cases: Cytotoxic Profiling of Annotated Libraries Using Quantitative High-Throughput Screening (AID 1296008); further: nearly all actives have a fitted effect of over 60% in size
Conditions in all cases: Five cell lines viability, CellTiter-Glo ATP luminescence, 48-72 h; max response: hits give low values

One test concerns CRL-7250. Put shortly:
(§1)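 Cytotoxicity was measured as CellTiter-Glo ATP luminescence, read after 10 min at room temperature. Compound treatment of the cells lasted 48 or 72 hr at 37 degrees Celsius in a qHTS format.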

The test system of the next test is HEK293. The procedure, abridged:
as §1

The subject of another test is HaCat. Put shortly: as §1
The test system of a further test is KB-3-1. The procedure, abridged:
as §1

The next test relates to NIH3T3. The procedure, abridged:
as §1

Results filed as inconclusive are left out. Unmarked numbers belong to inactive results. The source made the active and inactive calls. The call rests on the fitted dose curve; in most records, active means well fitted inhibition curve with a large enough effect; inconclusive means small, poorly fitted or top-dose-only effect; inactive means flat fitted curve, though single readings scatter.
On the % scale 0 is the no-effect control and ±100 the full control effect; potency means the concentration at half of the fitted maximal effect.

`CC1C(=O)OCC2=CCN3CCC(OC(=O)C(C)(O)C1(C)O)C23` (stereo not given): the outcome in the test with CRL-7250 and in the test on KB-3-1 was inactive. The max response with HEK293 is -9.35%; in the test on HaCat it was -22.6%; in the test with NIH3T3, -32%.

Consider `C/C1=C\CC[C@H](C)CCO[C@@H]2O[C@H](CO[C@@H]3OC[C@](O)(COC1=O)[C@H]3O)[C@@H](O)[C@H](O)[C@H]2O`, for which the result with CRL-7250 and with KB-3-1 was inactive. In addition, the max response was -0.349% with HEK293, -11.3% in the test with HaCat and -5.92% with NIH3T3.

As for `CC(C)(C)NS(=O)(=O)c1cncc(-c2cc(F)c3nc(N)nn3c2)c1`, the compound was classed as inactive in the test on CRL-7250 and with KB-3-1. For the same compound, the results for the max response in the test with HEK293, in the test on HaCat and in the test with NIH3T3 were -1.27%, -25.2% and 3.5%, respectively.

Regarding `CC1(C(=O)O)CCCC2(C)C3CCC4CC3(CCC12)CC4=O` (stereo not given), the max response was -1.87% with CRL-7250; 0.827% with HEK293; 2.83% in the test on HaCat; -1.11% with KB-3-1; -6.02% in the test on NIH3T3.

`COc1cc(C(=O)O)ccc1OC1OC(CO)C(O)C(O)C1O` (stereo not given): the outcome in the test on CRL-7250 and in the test on KB-3-1 was inactive. The max response in the test on HEK293 was -3.87%; in the test on HaCat it was 0.774%; in the test on NIH3T3 it was -5.21%.

With `COc1cc(NC(=O)Nc2cccc(CNC(=O)O[C@H]3CCOC3)c2)ccc1-c1cnco1`, the Potency is 8.2 µM (active) in the test with CRL-7250, 2.31 µM (active) in the test on HEK293, 4.11 µM (active) with KB-3-1 and 3.66 µM (active) in the test with NIH3T3. For the same compound, the max response with HaCat was -5.46%.

As for `CC1(C)CC[C@]2(C(=O)O[C@@H]3O[C@H](CO[C@@H]4O[C@H](CO)[C@@H](O)[C@H](O)[C@H]4O[C@@H]4O[C@H](CO)[C@H](O)[C@H](O)[C@H]4O)[C@@H](O)[C@H](O[C@@H]4O[C@H](CO)[C@@H](O)[C@H](O)[C@H]4O)[C@H]3O)CC[C@]3(C)C(=CCC4[C@@]5(C)CC[C@H](O[C@@H]6OC[C@@H](O)[C@H](O)[C@H]6O)[C@@](C)(C(=O)O)C5CC[C@]43C)[C@@H]2C1` (stereo not given in full), the max response is -1.09% in the test with CRL-7250; 2.33% with HEK293; -16.1% in the test on HaCat; 4.92% with KB-3-1; 1% with NIH3T3.

`C(#Cc1nc2ncccc2nc1OCCN1CCCC1)c1ccccc1`: the Potency in the test on CRL-7250 was 6.51 µM (active); with HEK293, 1.84 µM (active); in the test on HaCat, 5.8 µM (active); in the test with KB-3-1, 8.2 µM (active); with NIH3T3, 5.17 µM (active).

For the compound `C=C1CC2C(C)(CCC(=O)O)C(C(C)(C)O)CCC2(C)C2C(=O)OC(C)(C(=O)OC)C(=O)C12C` (stereo not given), the max response in the test on CRL-7250 is -2.01%; in the test on HEK293, 3.75%; with HaCat, 4.3%; with NIH3T3 it was -2.52%. Moreover, in the test with KB-3-1, the result was inactive.

With `CC(C)(O[C@@H]1O[C@H](CO)[C@@H](O)[C@H](O)[C@H]1O)C(OC(=O)/C=C\c1ccc(O)cc1)C(=O)OCc1ccc(O[C@@H]2O[C@H](CO)[C@@H](O)[C@H](O)[C@H]2O)cc1` (stereo not given in full), the max response is -12.2% in the test with CRL-7250, -30.7% in the test with HEK293, -19.6% in the test on HaCat and -27.1% in the test with NIH3T3. In addition, in the test on KB-3-1, the result was inactive.

In the case of `NC(=O)c1cccc(-c2cc(OC(=O)NC3CCCCC3)ccc2O)c1`, the max response was 2.23% in the test with CRL-7250; -86.9% in the test on HEK293; 4.07% with HaCat; -19.2% in the test with KB-3-1; -3.22% with NIH3T3.

Consider `CCOC(=O)C(CCc1ccccc1)NC1CSC(c2cccs2)CN(CC(=O)O)C1=O` (stereo not given), for which the max response is 2.02% in the test with CRL-7250, -2.54% in the test with HEK293, 1.02% in the test on HaCat and -0.887% with NIH3T3. Also, in the test on KB-3-1, the compound was called inactive.

Regarding `CC[C@H]1OC(=O)[C@](C)(F)C(=O)[C@H](C)[C@@H](O[C@@H]2O[C@H](C)C[C@H](N(C)C)[C@H]2O)[C@](C)(OC)C[C@@H](C)C(=O)[C@@H](C)[C@H]2N(CCCCn3cc(-c4cccc(N)c4)nn3)C(=O)O[C@]12C`, the max response was -0.28% in the test with CRL-7250, -5.51% with HaCat, -12.6% in the test with KB-3-1 and 1.26% with NIH3T3. Further, the Potency in the test on HEK293 is 1.46 µM (active).

On to `O=C(/C=C/c1ccc(O)cc1)OC1[C@H](O)CC(O)(C(=O)O)C[C@H]1O` (stereo not given in full), for which the max response in the test on CRL-7250 was -9.1%; in the test on HEK293, -1.83%; in the test on HaCat it was 1.01%; in the test on KB-3-1, 2.34%; with NIH3T3, -9.08%.

`C1CCC[C@H]2CCCN3CC[C@@H](CCCCCC[C@@H]4CCCN5CC[C@@H](CC1)O[C@@H]45)O[C@@H]23`: the max response with CRL-7250 was 0.135%; in the test with HEK293, 4.46%; with HaCat, -0.73%; with KB-3-1 it was 8.9%; with NIH3T3, 2.62%.

In the case of `c1ccc(N2CCN(CCc3nn[nH]n3)CC2)cc1`, the max response with CRL-7250 was 4.82%; in the test with HEK293, -5.85%; in the test with HaCat it was -17.8%; in the test on KB-3-1 it was 7.49%; with NIH3T3, 1.1%.

As for `Cc1ccc(S(=O)(=O)c2ccc([N+](=O)[O-])o2)cc1`, the Potency in the test on CRL-7250 is 5.8 µM (active); in the test on HEK293, 1.03 µM (active); with HaCat, 6.51 µM (active); in the test on KB-3-1, 23.1 µM (active); in the test with NIH3T3, 5.17 µM (active).

As to `C=C1C(OC(C)=O)CCC2(C)CC3(OC)OC(=O)C(C)=C3CC12` (stereo not given), the max response was -3.85% in the test on CRL-7250; -22.9% in the test on HEK293; -0.749% in the test on HaCat; 7.17% with KB-3-1; 0.22% in the test on NIH3T3.
